Reference: PubChem BioAssay AID492952 (Southern Research Specialized Biocontainment Screening …, 2010)
In all, about 2,300 compounds went through this assay and about 1,500 (65%) were called active. So high a share suggests a set chosen from earlier hits. This is one part of the list. Potency and affinity values are given separately. Unmarked numbers belong to inactive results. No rule for the calls is given here.

Assay: replicating M. tuberculosis growth inhibition, dose response, non-replicating M. tuberculosis project, H37Rv (AID 492952);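 also: Mycobacterium tuberculosis grown in culture; growth inhibition read after a week of incubation; 0% = bacteria alone untreated and 100% = bacteria with high antibiotic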
Conditions: series mostly up to 50 µM; inhibition: at the top concentration

Row | SMILES | inhibition
1 | CN(C)/C=C1/C(=O)N(c2ccc([N+](=O)[O-])cc2)N=C1c1ccccc1 | 13.5%
2 | Cc1cc2cc(CNC(=O)C3CCCC3)ccc2n1C | 7.86%
3 | CC1(C)Oc2ccc(NC(=O)C3COc4ccccc4O3)cc2O1 (stereo not given) | 6.53%
4 | S=C(Nc1ccc2c(c1)OCO2)Nc1ccc2c(c1)OCO2 | -3.44%
5 | O=C(c1ccccc1)n1c(=O)c(F)cn(COCCBr)c1=O | 17.5%
6 | O=C(CCc1ccccc1F)N1CCN(c2ccccc2)CC1 | 5.47%
7 | COc1ccc([N+](=O)[O-])c(S(=O)(=O)c2ccc(Cl)cc2)n1 | 5.39%
8 | CCOC(=O)N1CCC(NS(=O)(=O)c2cc3c(cc2Cl)NC(=O)CO3)CC1 | 1.04%
9 | O=C(Cc1ccccc1)Nc1ccc(C(=O)NCC2COc3ccccc3O2)cc1 (stereo not given) | 0.05%
10 | O=C(Nc1sc2c(c1C(=O)O)CCCC2)c1ccc(F)cc1 | 23.8%
11 | O=C(Nc1ncc2c(n1)-c1ccccc1OC2)c1ccc(F)cc1 | -4.04%
12 | O=C(CCc1ccccc1)N/N=C/c1cc(Br)ccc1O | 2.75%
13 | COc1ccc(N/N=C/c2c(C(=O)O)ccc3ccccc23)cc1 | 2.17%
14 | O=C(Nc1nccs1)c1ccc(Br)cc1 | 0.57%
15 | CC(C)c1nnc(NC(=O)c2sc3ccccc3c2Cl)s1 | 21%
16 | C=C1Cn2c(nnc2-c2ccc(Cl)cc2)S1 | -4.15%
17 | COc1ccc(N=N/C(=C\O)C(=O)c2ccco2)cc1 | 4.59%
18 | Clc1ccc(Cc2nnc(-c3cccs3)o2)cc1 | 4%

Row | SMILES | inhibition
19 | COCc1[nH]nc2c1C(c1sccc1C)C(C#N)=C(N)O2 (stereo not given) | -5.55%
20 | Cc1cccc(NC(=O)COC(=O)c2cc3ccccc3oc2=O)c1 | 7.86%
21 | O=C(COC(=O)c1cc2ccccc2oc1=O)Nc1ccc(F)cc1F | 4.18%
22 | O=C(NCc1ccccc1)c1cc2ccccc2oc1=O | 3.25%
23 | Cc1cccc(NC(=O)c2cc3ccccc3oc2=O)c1 | 20.2%
24 | NNC(=O)CNC(=O)C12CC3CC(CC(C3)C1)C2 | -2.33%
25 | COc1ccc2c(c1)C(=C(C#N)C#N)C(=O)N2CCc1ccccc1 | 19.6%
26 | COc1ccc(OC(=O)C(C)N2C(=O)c3ccccc3C2=O)cc1 (stereo not given) | 1.98%
27 | CCN1/C(=C(\O)c2ccccc2)C(=O)c2ccccc2S1(=O)=O | 10.2%
28 | Cc1cccc2nc(CSc3nc4cc([N+](=O)[O-])ccc4s3)cn12 | 3.56%
29 | CC(C)CN1C(=O)CC(Sc2ccccc2C(=O)O)C1=O (stereo not given) | -4.69%
30 | COc1ccc(CCCC(=O)NCc2ccccc2)cc1C | 2.81%
31 | COc1cc(CNC2CCCC2)cc(Cl)c1OCc1ccc(F)cc1 | 6.76%
32 | NC(=O)C1(N2CCCCC2)CCN(C2CC(=O)N(CCc3ccccc3)C2=O)CC1 (stereo not given) | -4.99%
33 | CCCCCCOc1ccc(C(=O)O)cc1C#N | -1.62%
34 | O=C(NCc1ccco1)c1nc2ccccc2s1 | 2.82%
35 | CC(C)(C)CC(=O)NC(=S)NCc1ccco1 | -5.48%
